L3MBTL1 inh: L3MBTL1 (human) inhibition | Q9Y468 | AlphaScreen L3MBTL1–H3K9me1 peptide binding | Potency, µM (highest dose often 57.1 µM), hits mostly inhibitors | 230,000 compounds, 0.66% hits | AID 485360; also: nearly all actives have a fitted effect of over 60% in size
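AlphaScreen assay: L3MBTL1 (50 nM final) was preincubated 30 min at room temperature with biotinylated H3(1-15)K9me1 peptide (75 nM final), then 30 min with library compounds; streptavidin donor and nickel chelate acceptor beads (10 ug/mL final) added, 30 min dark.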
uPA surface inh: inhibitors of cell surface uPA generation; AID 540303; cell surface uPA generation assay, qHTS; Potency, µM (doses to about 38.3 µM), most hits filed as inhibitors; 330,000 compounds, 0.31% hits; active = well fitted inhibition curve with a large enough effect; inconclusive = small, poorly fitted or top-dose-only effect; inactive = no such curve, though single readings can be large or run the other way; tested in mouse RAW 264.7 cells; also: nearly all actives have a fitted effect of over 55% in size
USP2a block: USP2a (human) protease inhibition. O75604. USP2 core, Ub-CHOP2 coupled fluorogenic reporter, 485/531. Potency, µM (series often up to 38.3 µM), hits mostly inhibitors. 330,000 compounds, 0.01% hits. AID 463254
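Deubiquitinase activity read as fluorescence (485/531 nm) after Ub-CHOP2 cleavage activates the enterokinase reporter on its substrate; USP2 core 10nM, Ub-CHOP2 and substrate 25nM each, 30min compound preincubation then 60min RT; data normalized to NEM, curves fitted.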
CtBP-E1A inh: inhibitors of CtBP/E1A interaction | activity change, % (concentration not given with the values) | AlphaScreen GST-E1A/His-CtBP binding, 1536-well; hits give low values | 340,000 compounds, 0.49% hits; in the data active = activity change below about -65%; inconclusive = mostly about -30% to -63%
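AlphaScreen with 125 nM GST-E1A and 125 nM His-CtBP (5X stocks) in Tris pH 8.0, 300 mM NaCl, BSA, Tween 20, TCEP. Compounds preincubated 2 h at 37 deg C, then glutathione donor/nickel acceptor beads added for 1 h at 37 deg C in dark.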
Eya2 inh: Eya2 (human) phosphatase inhibition | O00167 | recombinant Eya2, OMFP fluorescence dephosphorylation (OMFP is methylfluorescein phosphate) | Potency, µM (highest dose often 76.9 µM), most hits filed as inhibitors | 330,000 compounds, 0.006% hits | AID 488837
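Eya2 (0.2 uM) preincubated 10 min at ambient with compound, then OMFP substrate added at 50 uM; 10 min reaction in 50 mM HEPES pH 7.5, 50 mM NaCl, 5 uM MgCl2, 0.05% BSA, 1 mM DTT. Fluorescence read at Ex 485/Em 525 nm.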
Six1-Eya2 inh: inhibitors of human Six1/Eya2 interaction; Q15475+O00167; AlphaScreen GST-Six1/His-Eya2 binding, biochemical; hits give low values; activity change, % (concentration not given with the values); 360,000 compounds, 0.56% hits; AID 651725; in the data active = activity change below about -65%; inconclusive = mostly about -30% to -63%
Target sequence (O00167 whole entry, looked up): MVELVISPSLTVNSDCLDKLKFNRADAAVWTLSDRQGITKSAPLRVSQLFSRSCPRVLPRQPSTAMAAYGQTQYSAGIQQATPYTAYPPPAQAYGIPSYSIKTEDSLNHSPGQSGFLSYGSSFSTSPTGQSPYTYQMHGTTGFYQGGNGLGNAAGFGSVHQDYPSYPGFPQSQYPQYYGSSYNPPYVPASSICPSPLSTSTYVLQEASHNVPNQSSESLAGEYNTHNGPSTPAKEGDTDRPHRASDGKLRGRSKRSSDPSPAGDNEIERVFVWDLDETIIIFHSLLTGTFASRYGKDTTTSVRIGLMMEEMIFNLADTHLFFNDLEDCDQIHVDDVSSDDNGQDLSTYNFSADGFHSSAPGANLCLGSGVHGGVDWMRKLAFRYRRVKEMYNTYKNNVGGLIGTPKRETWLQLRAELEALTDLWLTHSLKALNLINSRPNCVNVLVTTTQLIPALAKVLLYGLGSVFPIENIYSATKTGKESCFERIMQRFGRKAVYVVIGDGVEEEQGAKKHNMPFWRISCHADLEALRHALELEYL
Target sequence (Q15475 whole entry, looked up): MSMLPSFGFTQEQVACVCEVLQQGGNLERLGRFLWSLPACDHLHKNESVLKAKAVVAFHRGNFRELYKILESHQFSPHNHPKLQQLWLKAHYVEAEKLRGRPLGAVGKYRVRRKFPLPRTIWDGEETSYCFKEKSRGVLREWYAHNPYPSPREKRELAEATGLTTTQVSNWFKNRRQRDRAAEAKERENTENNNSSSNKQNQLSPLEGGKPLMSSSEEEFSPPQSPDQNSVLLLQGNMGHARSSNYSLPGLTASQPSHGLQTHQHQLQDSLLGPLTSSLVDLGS
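Homogeneous AlphaScreen proximity assay pairing GST-Six1 with His-tagged Eya2 (added as 5X mix: 250 nM and 500 nM) in 50 mM Tris pH 8.0, 300 mM NaCl, 1 mM TCEP. Glutathione donor and nickel acceptor beads; 1 h, 37 °C, dark.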
Numbers stand for hits; – = inactive; ? = inconclusive; · = not tested or not shown. Only some compounds are listed: those with a hit (about 1.2% of all), similar ones and a draw of the others. Unless noted, calls follow the shape of the dose curve; as a rule, active = well fitted curve in the direction sought with a large enough effect; inconclusive = small, poorly fitted or top-dose-only effect, or another doubt; inactive = no such curve, though single readings can be large; an effect the other way counts as inactive or inconclusive.

SMILES	L3MBTL1 inh	uPA surface inh	USP2a block	CtBP-E1A inh	Eya2 inh	Six1-Eya2 inh
O=c1ccc(-c2ccc(S(=O)(=O)NCC3CCN(Cc4ccccc4F)CC3)s2)n[nH]1	·	–	–	-88	–	-84
NC(=O)c1ccccc1NC(=O)c1ccc2ccccc2c1	–	–	–	–	–	–
CCOc1ccc(/C=c2\sc3nc(-c4ccco4)nn3c2=O)cc1OCC	–	–	–	–	–	–
COc1ccc(/C=C/C(=O)Oc2ccc(C)c(C)c2)cc1OC	·	–	–	?	–	–
Nc1ccc(S(=O)(=O)Nc2nccc(/C=C/c3ccc(Cl)cc3)n2)cc1	·	–	–	-76.0	–	?
O=C(CN1C(=O)C2CCCCC2C1=O)Nc1nc(-c2ccccn2)cs1 (centres undefined)	·	–	–	-84	–	-84
COc1c(O)c(=O)n2c3ccccc3c3ccnc1c32	–	–	–	-82.5	–	-77.0
O=C(N/N=C/c1ccccc1O)C(=O)Nc1ccccn1	–	?	–	·	–	-88
O=c1cc(-c2ccccc2)[nH]c2ccc(F)cc12	–	0.4µM	–	–	–	–
O=C(Nc1ccccc1C(=O)N/N=C/c1ccc(O)cc1)c1ccccc1	–	7.1µM	–	–	–	–
Clc1ccc(Oc2ccccc2)c2ncccc12	·	–	–	–	–	–
Cc1cc(=O)oc(C)c1C(=O)NC1CCCCCCC1	–	–	–	–	–	–
CS(=O)(=O)c1ccc(C(=O)Nc2nc(-c3ccco3)c(-c3ccco3)s2)cc1	7.1µM	–	?	–	–	?
O=C(CN1CCOCC1)N/N=C/c1ccco1	–	–	–	–	–	–
O=C(Nc1ccccn1)c1ccc([N+](=O)[O-])cc1Cl	–	–	–	–	–	–
CCN1CCN(c2ccc(N=Cc3ccccc3O)cc2)CC1	–	?	–	–	–	–
COc1ccc(CC(C)N2CCN(Cc3ccccc3)CC2)cc1OC (centres undefined)	–	–	–	–	–	–
Cc1cc(O)c(-c2cc(C(=O)Nc3ccc(S(=O)(=O)N4CCOCC4)cc3)[nH]n2)cc1C	–	·	–	-72	–	?
CCOc1ccc(Br)cc1C1=CC(=O)C[C@H](c2ccc(OC)cc2)C1	–	2.8µM	–	–	–	–
C/C(=N\Nc1nnc2c3ccccc3n(C)c2n1)c1ccc(C)o1	–	–	–	–	–	–
C=CC(=O)N1CCCC(Nc2nc(Nc3ccc(N(C)C(=O)CC)cc3C)nc3nc[nH]c23)C1 (centres undefined)	–	–	–	?	–	-67
O=C(Nc1c(Cl)cccc1Cl)Oc1cccc2cccnc12	·	·	·	-94	·	-90
COc1ccc(C(=O)NNC(=O)c2ccccn2)cc1	–	3.2µM	–	·	–	–
COc1cccc(/C=N/NC(=S)Nc2cccc(C(=O)O)c2)c1O	·	?	–	-91	–	-92
COc1cc(/C=N/Nc2nc(C)nc3c2cnn3-c2ccccc2)ccc1O	–	–	–	-77	–	-67
SMILES	L3MBTL1 inh	uPA surface inh	USP2a block	CtBP-E1A inh	Eya2 inh	Six1-Eya2 inh
CCC(=O)Oc1ccc(NC(=O)CSCc2ccccc2)cc1	–	10µM	–	·	–	–
O=C(NCc1ccco1)c1ccc(S(=O)(=O)N2CCOCC2)cc1	35µM	–	–	–	–	–
O=[N+]([O-])c1cc(Cl)cc(/C=N\Nc2ccccn2)c1O	–	–	–	-87.3	–	-94.7
O=C(O)C(O)c1ccco1 (centres undefined)	5µM	–	–	·	–	?
CC1=NN(c2cccc(C(=O)O)c2)C(=O)/C1=C\C=C\c1ccco1	3.2µM	–	–	–	–	?
COc1ccc(C(CCN2CCN(c3ccccc3)CC2)c2c(O)cc(OC)cc2OC)cc1 (centres undefined)	·	–	–	–	–	?
O=C(COc1cccc2cccnc12)Nc1ccccc1	?	–	–	–	–	–
Cc1ccc(S(=O)(=O)Nc2c(C)n(C)n(-c3ccccc3)c2=O)cc1C(=O)NCc1ccco1	·	–	·	–	·	–
CCOC(=O)C(C(=O)N(C)Cc1ccccc1)C1CCCCC1 (centres undefined)	–	–	–	·	–	–
CCC(=O)N1CCc2cc(Br)cc(S(=O)(=O)CCC(=O)N(CC)CC)c21	–	–	–	–	–	–
Cc1c(NC(=S)N/N=C/c2cc([N+](=O)[O-])ccc2O)c(=O)n(-c2ccccc2)n1C	32µM	–	–	·	–	-88
CC(C)(C)c1csc(N/N=C/c2ccc(O)cc2)n1	–	?	–	–	–	–
COc1ccc(-c2cc(C(F)F)n3ncc(C(=O)Nc4cc(C)on4)c3n2)cc1	–	–	–	–	–	–
C=CCNc1nc(=S)[nH]c2cc(OC)c(OC)cc12	–	–	–	-74	–	-83
Oc1c(Cl)c(Cl)c2ncccc2c1Cl	·	–	·	–	·	–
CCc1cccc(NC(=S)Nc2cccc3ccccc23)c1	·	–	–	–	–	–
O=C(N/N=C/c1cccc([N+](=O)[O-])c1)c1cccc2cc[nH]c12	–	–	–	–	?	–
COC(=O)[C@@H]1C[C@]2(OC(=O)c3ccccc3)C=CC(=O)C[C@@H]2N1C(=O)OCc1ccccc1	–	3.2µM	–	–	–	–
N#CC1=C(N)SC(N)=C(C#N)C1c1ccoc1	5.01µM	·	–	·	–	·
NC(c1csc(NC(=O)Nc2ccc(OC(F)(F)F)cc2)n1)C1CCCCC1 (centres undefined)	·	·	·	–	·	–
COc1ccc(NC(=O)CSc2ccc3nnc(-c4cccnc4)n3n2)c(OC)c1	?	–	–	-68	–	?
N#CCCn1cc(CNC2CCC(O)CC2)c2ccccc21 (centres undefined)	·	–	–	–	–	–
Cc1csc(NC(=O)c2ccc(Cl)cc2[N+](=O)[O-])n1	·	–	–	–	–	–
CC(Oc1ccccc1)C(=O)NNC(=O)c1ccccn1 (centres undefined)	–	–	–	–	–	-67
COCCOC(=O)c1[nH]c2c(c1C)C(=O)CC(c1ccccc1)C2 (centres undefined)	–	–	–	–	–	–
CCOc1ccc(N2C(=O)CC(Sc3nc(C)cc(C)n3)C2=O)cc1 (centres undefined)	–	–	–	–	–	–
Cn1c(/C=C/c2ccccc2)nc2ccccc21	–	4µM	–	·	–	–
NC(Cc1ccccc1)c1csc(Nc2ccc(C(=O)NCCO)cc2)n1 (centres undefined)	·	·	·	–	·	–

Assay outcomes from PubChem.
